Inconclusive results are not listed. Where a call stands in place of a potency, no number is given. Values without a mark were called inactive. Active and inactive are the calls of the source. Calls follow the shape of the dose curve; as a rule, active = well fitted inhibition curve with a large enough effect; inconclusive = small, poorly fitted or top-dose-only effect; inactive = flat fitted curve, though single readings scatter.
Biological target: Calcium and integrin-binding protein 1 (Homo sapiens) (UniProt Q99828)
Experiment: Primary qHTS for Identification of Calcium Integrin Binding Protein 1 (CIB1) Competitor (AID 1508620);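 also: GST tagged CIB1 binding a fluorescein labelled alphaIIb integrin peptide tracer; top concentration of the series differs between compounds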
Settings: CIB1-GST / FITC-alphaIIb peptide fluorescence polarization; series mostly up to 114 µM
Summary of the method: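 CIB1-GST (1 uM final) and compound incubated 15 min at room temperature before adding FITC-alphaIIb peptide tracer (100 nM final). Competition for binding read by fluorescence polarization (ex 480, em 540) after another 15 min at room temperature.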

Calcium and integrin-binding protein 1 (Homo sapiens), sequence (Q99828 whole entry, looked up): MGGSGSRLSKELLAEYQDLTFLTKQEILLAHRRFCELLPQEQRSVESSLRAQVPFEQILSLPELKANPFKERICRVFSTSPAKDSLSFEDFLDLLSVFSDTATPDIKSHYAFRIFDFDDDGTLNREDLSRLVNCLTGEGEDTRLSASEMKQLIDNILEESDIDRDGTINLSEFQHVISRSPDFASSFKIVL

How did the Potency turn out when O=C1Nc2ccccc2-c2nc3ccccc3c(=O)n2-c2c(O)cccc21 was run?
The Potency was “inactive”.

Which Potency does the source give for COC1CC(=O)C23C(=O)NC(Cc4c[nH]c5ccccc45)C2C(C)C2(C)OC2C3/C=C/CC(C)CC1O (configuration not stated) here?
The Potency was “inactive”.

For COc1cc(O)cc(OC2OC(CO)C(O)C(O)C2O)c1 (configuration not stated), which Potency is on record?
The Potency was “inactive”.

Which Potency does the source give for Cc1cnc(-c2ccccc2C(C)C)nc1NCc1ccc(-n2ccnn2)cc1 here?
Its Potency is “inactive”.

For COc1cc2ncnc(Nc3ccc(F)c(Cl)c3)c2cc1O, which Potency is on record?
The Potency was “inactive”.

For C[C@@H]1CC[C@]2(C(=O)O)CC[C@]3(C)C(=CCC4[C@@]5(C)CC[C@H](O)[C@](C)(C(=O)O)C5CC[C@]43C)C2[C@]1(C)O (some centres not stated), which Potency is on record?
The Potency was “inactive”.

With CC(=O)O[C@@H]1CC2C(/C=C(\C)C(=O)[C@@]3(O)C[C@@H](C)[C@H](OC(=O)c4ccccc4)C3/C=C/1C)C2(C)C (some centres not stated) as the compound, how does the Potency read?
The Potency was “inactive”.

With C/C=C(\C)C(=O)O[C@H]1C=CC(=O)O[C@H]1/C=C/[C@@H](O)[C@H](C)O as the compound, how does the Potency read?
Its Potency is “inactive”.

For CC(=O)CC(=O)Nc1ccc(Cl)c(C(F)(F)F)c1, which Potency is on record?
Its Potency is “inactive”.

With C[C@@H](O[C@H]1OCCN(Cc2nn(P(=O)(O)O)c(=O)[nH]2)[C@H]1c1ccc(F)cc1)c1cc(C(F)(F)F)cc(C(F)(F)F)c1 as the compound, how does the Potency read?
The Potency was “inactive”.

Which Potency does the source give for CC(C)=CCC/C(C)=C/COCC1OC(n2ccc(=O)[nH]c2=O)C(O)C1O (configuration not stated) here?
Its Potency is “inactive”.

For C=C1CCC[C@]2(C)CC/C(=C(/CO)C(=O)OC)C[C@@H]12, which Potency is on record?
The Potency was “inactive”.

With C=C1C(=O)O[C@H]2CC(=C)[C@H]3CC[C@@](C)(O)[C@@H]3CC12 (some centres not stated) as the compound, how does the Potency read?
The Potency was “inactive”.

For C/C=C/C=C/C=C/C(=O)O[C@@H]1C=C(CO)C(O)(C(=O)OC)[C@@]2(C)CCCC(C)(C)C12 (some centres not stated), which Potency is on record?
The Potency was “inactive”.

Which activity change, negative = inhibition does the source give for C[C@@H]1O[C@@H](O[C@H]2[C@H](OC(=O)[C@]34CCC(C)(C)C[C@H]3C3=CCC5[C@@]6(C)C[C@H](O)[C@H](O[C@@H]7O[C@H](CO)[C@@H](O)[C@H](O)[C@H]7O)[C@](CO)(C(=O)O)C6CC[C@@]5(C)[C@]3(C)C[C@H]4O)OC[C@H](O)[C@@H]2O)[C@H](O)[C@H](O)[C@H]1O[C@@H]1OC[C@@H](O)[C@H](O[C@@H]2OC[C@](O)(CO)[C@H]2O)[C@H]1O (some centres not stated) here?
Its activity change, negative = inhibition is 3.47% [at 12.4 µM].

CNC(=O)c1cc(Oc2ccc(NC(=O)c3cccc(C(F)(F)F)c3)cc2)ccn1 was tested. Which Potency did it give?
Its Potency is “inactive”.

Which Potency does the source give for C=C(C)C(=O)OC1CC(CO)CCC/C(CO)=C/C2OC(=O)C(=C)C21 (configuration not stated) here?
Its Potency is “inactive”.

Cc1cc(C(=O)Nc2cc(Oc3ccc4nc(NC(=O)C5CC5)cn4n3)ccc2C)n(C)n1 was tested. Which Potency did it give?
Its Potency is “inactive”.

How did the Potency turn out when COC(=O)C1=CO[C@@H](O[C@@H]2O[C@H](CO)[C@@H](O)[C@H](O)[C@H]2O)[C@H]2[C@@H]1C=C[C@]21C=C([C@H](C)OC(=O)/C=C/c2ccc(O)cc2)C(=O)O1 was run?
The Potency was “inactive”.

Which Potency does the source give for Cc1cc(-c2ncc(-c3cccnc3)cc2/C=C/c2ccccc2)cnc1-c1cccnc1 here?
Its Potency is “inactive”.

How did the Potency turn out when C=C1C(OC2OC(CO)C(O)C(O)C2O)CC2C(C)(C)C(O)CCC2(C)C1CC/C(C)=C\COC(=O)CC(=O)O (configuration not stated) was run?
The Potency was “inactive”.

With CCCCCc1ccc(/C=C/C(=O)Nc2cc(Cl)ccc2C(=O)O)cc1 as the compound, how does the Potency read?
Its Potency is “inactive”.

COc1ccc(-c2c(C)nn3c(NCCN4CCOCC4)cc(C)nc23)cc1OC was tested. Which Potency did it give?
The Potency was “inactive”.

With C=CC(=O)Nc1ccc2ncnc(Nc3cccc(Br)c3)c2c1 as the compound, how does the Potency read?
The Potency was “inactive”.

How did the Potency turn out when CC1CC(=O)C2=C(C1)C1OC1C1(O)C2C(=O)c2cccc(O)c2C1O (configuration not stated) was run?
The Potency was “inactive”.

Which Potency does the source give for CC(C)(F)CC(NC(c1ccc(-c2ccc(S(C)(=O)=O)cc2)cc1)C(F)(F)F)C(=O)NC1(C#N)CC1 (configuration not stated) here?
The Potency was “inactive”.

Which Potency does the source give for C=C1C(=O)O[C@@H]2/C=C(\C)CC/C=C(\C)CC[C@@H]12 here?
The Potency was “inactive”.

CN(C)CCOC(C)(c1ccccc1)c1ccc(Cl)cc1 (configuration not stated) was tested. Which Potency did it give?
The Potency was “inactive”.

With CC(O)(C(=O)O)C1CCC2(C)C1CCC1(C)C2CCC2C3(C)CCC(O)C(C)(COC4OC(CO)C(O)C(O)C4O)C3CCC21C (configuration not stated) as the compound, how does the Potency read?
The Potency was “inactive”.

Which Potency does the source give for CC(=O)C1=C(O)C=C2Oc3c(C(C)=O)c(O)c(C)c(O)c3[C@]2(C)C1=O here?
The Potency was “inactive”.

With COC1=CC(=O)C=C(C)C12Oc1c(Cl)c(OC)cc(OC)c1C2=O (configuration not stated) as the compound, how does the Potency read?
Its Potency is “inactive”.

CC(C)C[C@@H](N)C(=O)N[C@H]1C(=O)N[C@@H](CC(N)=O)C(=O)N[C@H]2C(=O)N[C@H]3C(=O)N[C@H](C(=O)N[C@H](C(=O)O)c4cc(O)cc(O)c4-c4cc3ccc4O)[C@H](O)c3ccc(c(Cl)c3)Oc3cc2cc(c3O[C@@H]2O[C@H](CO)[C@@H](O)[C@H](O)[C@H]2O[C@H]2C[C@](C)(N)[C@H](O)[C@H](C)O2)Oc2ccc(cc2Cl)[C@H]1O was tested. Which Potency did it give?
The Potency was “inactive”.
